Shown are actives, neighbours in structure and some others; about 2.5% of the full set was active somewhere.
HDAC3 inh: inhibitors of human histone deacetylase 3; O15379; inhibition, % at 8.3 µM; recombinant HDAC3, fluorogenic peptide/trypsin coupled, fluorescence; 320,000 tested, 0.15% active; in the data active = inhibition above about 26%, passing the limit was not always enough
Target sequence (O15379 whole entry, looked up): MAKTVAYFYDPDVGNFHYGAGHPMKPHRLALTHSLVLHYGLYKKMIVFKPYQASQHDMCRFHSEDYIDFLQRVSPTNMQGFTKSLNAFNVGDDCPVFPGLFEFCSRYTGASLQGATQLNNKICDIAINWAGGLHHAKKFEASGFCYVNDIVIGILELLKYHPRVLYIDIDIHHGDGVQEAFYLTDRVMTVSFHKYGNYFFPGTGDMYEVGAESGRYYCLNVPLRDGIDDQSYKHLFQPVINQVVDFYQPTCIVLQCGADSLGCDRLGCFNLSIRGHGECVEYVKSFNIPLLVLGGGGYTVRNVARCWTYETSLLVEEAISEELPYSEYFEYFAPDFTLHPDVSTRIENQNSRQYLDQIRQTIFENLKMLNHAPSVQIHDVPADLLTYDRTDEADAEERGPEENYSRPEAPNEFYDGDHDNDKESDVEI
PfM18AAP inh: PfM18AAP enzyme inhibition. recombinant PfM18AAP, H-Glu-NHMec fluorogenic cleavage. inhibition, % at 7.35 µM. 290,000 tested, 1.2% active. AID 1822;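 active = inhibition above the campaign mean inhibition over all tested compounds plus 3 SD, cut at about 28% in these data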
SUMO HTRF inh: inhibitors of human SUMOylation (UBC9); AID 2006; 290,000 tested, 0.36% active; inhibition, % at 35 µM; HTRF SUMOylation assay, SAE1/SAE2 + UBC9, in vitro; P63279; in the data active = inhibition above about 50%, passing the limit was not always enough
Target sequence (P63279 whole entry, looked up): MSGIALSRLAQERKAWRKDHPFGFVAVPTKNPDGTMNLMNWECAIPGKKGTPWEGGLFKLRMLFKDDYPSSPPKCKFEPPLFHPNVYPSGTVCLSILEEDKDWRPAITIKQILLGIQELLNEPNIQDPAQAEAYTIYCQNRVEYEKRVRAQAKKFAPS
p97 inhibitor: blocks human p97 ATPase activity; P55072; recombinant p97 ATPase, Kinase-Glo ATP luminescence, 3 h; inhibition, % at 8 µM; 220,000 tested, 0.42% active; AID 1481; in the data active = inhibition above about 15%
PHOSPHO1 inh: inhibitors of human PHOSPHO1 phosphatase; recombinant PHOSPHO1, absorbance phosphatase assay; AID 1565; inhibition, % at 13.3 µM; 290,000 tested, 1.1% active; in the data active = inhibition above about 60%
G6PDH CS: counter-screen for G6PDH assay hits: L. mesenteroides G6PDH inhibition. inhibition, % at 5 µM. AID 1020. 200,000 tested, 0.12% active. Purified L. mesenteroides G6PDH, diaphorase/resazurin coupled fluorescence, 45 min; in the data active = inhibition above about 50%
Hits are given with their value; 0 = inactive; ? = inconclusive; - = no result shown.

SMILES	HDAC3 inh	PfM18AAP inh	SUMO HTRF inh	p97 inhibitor	PHOSPHO1 inh	G6PDH CS
COc1cccc(-n2cn[nH]c2=S)c1	0	0	0	0	0	0
Cc1ccc(S(=O)(=O)N2CCOC2CNC(=O)C(=O)NCC(C)C)cc1 (configuration not stated)	0	0	0	-	62	-
C=CC[C@@H](CC(=O)NCCO)C(=O)N[C@H](COC(=O)[C@@H](CC=C)Cc1ccc(F)cc1)Cc1c[nH]c2ccccc12	0	-	-	-	-	-
CS(=O)(=O)Cc1ccc(C(=O)N(CCc2ccccc2)Cc2ccccc2)cc1	0	0	0	-	0	-
CSc1nc(N)c(NC(=O)c2ccc(Br)o2)c(=O)[nH]1	0	0	0	-	66.3	-
Cc1nn2c(=S)[nH]nc2[nH]c1=O	0	0	0	0	0	0
Cc1cc(C)cc(C(=O)Nn2cnnc2)c1	0	31	0	-	0	-
CCOC(=O)c1c(C)[nH]c(C)c1C(=O)COC(=O)c1cc2ccccc2cc1O	0	53	0	0	0	0
Cc1cc(S(=O)(=O)NCC(c2ccc3c(c2)OCO3)N2CCOCC2)ccc1F (configuration not stated)	0	-	-	-	-	-
COc1cc(C(=S)N2CCCC2)cc(OC)c1O	0	0	0	0	76	0
CCOC(=O)c1c(C)[nH]c(C)c1C(=O)CSc1nnc(-c2ccncc2)n1Cc1ccccc1	0	0	0	0	0	0
O=C(CNC(=O)c1cccs1)Nc1ccc(N2CCOCC2)cc1	0	-	-	-	-	-
CCC(N1CCOC1=O)S(=O)(=O)c1ccc(C)cc1 (configuration not stated)	0	0	0	0	93	0
CC1CCCC(C)N1C(=O)CSc1nc2c(c(=O)n(C)c(=O)n2C)n1C (configuration not stated)	0	0	0	-	0	-
C[C@H](NC(=O)C1CC(=O)N(c2ccc3c(c2)OCO3)C1)C(=O)NC1CCCCC1 (some centres not stated)	0	0	0	-	0	-
Cc1ccc(-c2nc(CNC(=O)c3ccco3)cs2)cc1	0	0	0	-	0	-
COC(=O)[C@@]12CCCN1[C@H](c1ccc(-c3cccc(Cl)c3)cc1)[C@H]1C(=O)N(C)C(=O)[C@H]12	0	-	-	-	-	-
CCc1nnc(NS(=O)(=O)c2ccc(NC(=O)c3ccc(C#N)cc3)cc2)s1	0	0	0	-	-	-
Nn1c(SCC(=O)Nc2ccc(F)cc2F)nnc1-c1cccnc1	0	0	0	0	0	0
CCOc1ccc(C(C)(C)C)cc1S(=O)(=O)Nc1ccncc1	0	0	0	-	-	-
O=C(O)CSc1cc(NS(=O)(=O)c2ccc(Br)cc2)c2ccccc2c1O	0	0	75.9	-	0	-
COc1cccc(C(=O)N[C@@H](C)C(=O)N2CCC3(CC2)NCCc2[nH]cnc23)c1	0	0	-	-	0	-
O=C(NN=C1CCCC1)c1ccc(O)cc1O	-	31.0	0	-	0	-
CC(=O)Nc1ccc(C(=S)NCc2ccco2)cc1	0	0	0	0	94	0
Oc1c(Cl)cc(Cl)cc1/C=C/c1ccc2cccc(O)c2n1	0	0	0	0	0	0
SMILES	HDAC3 inh	PfM18AAP inh	SUMO HTRF inh	p97 inhibitor	PHOSPHO1 inh	G6PDH CS
COc1cc(/C=c2\sc3nc(-c4ccncc4)nn3c2=O)ccc1OC(C)=O	-	0	0	0	86.6	0
COc1ccc(S(=O)(=O)n2nc(OC(=O)c3ccccc3)cc2N)cc1	54	0	0	0	0	0
C=CCn1c(C)cc(-c2csc(N)n2)c1C	0	0	0	0	98	0
COc1cc(/C=C2\SC(=O)N(c3ccc(Cl)cc3)C2=O)cc([N+](=O)[O-])c1O	-	0	95	0	0	0
CCOC(=O)COc1ccc2ccccc2c1/C=C/[N+](=O)[O-]	0	37	0	0	0	0
COc1ccccc1/C=C/CN1CCCC(CCC(=O)NCc2ccccc2F)C1 (configuration not stated)	0	0	0	0	0	0
CCOc1c(O)ccc(/C=C2\SC(=S)NC2=O)c1[N+](=O)[O-]	0	37	50	0	0	0
Cc1cccc(C)c1Nc1nnc(SCC(=O)c2ccc(Br)s2)s1	27	0	0	0	0	0
CN(C)/C=N/c1nc2nccc(-c3ccc(F)cc3)n2n1	0	0	52	0	0	0
CC1CCN(S(=O)(=O)c2ccc(N/N=C(/C#N)C(N)=O)cc2)CC1	0	0	0	0	77	0
NC(=O)c1sc2nc(N3CCCCC3)c3c(c2c1N)CCCC3	0	0	0	0	67	0
O=C1CSC(=S)N1/N=C/c1ccc(O)c(O)c1O	0	68	?	0	74	-
Cc1cc(C(=O)N/N=C/c2c(C)[nH]c3ccccc23)n[nH]1	0	0	0	0	0	-
COc1ccc(S(=O)(=O)n2nc(OC(=O)c3cccs3)cc2N)cc1	95	0	0	0	0	0
CCOC(=O)c1c(S(=O)(=O)NCC(=O)Nc2cccc(C)c2)c(C)n(C)c1C	0	0	-	-	70	-
Oc1cccc(/C=N/N(Cc2ccccc2)c2ccccc2)c1	0	0	0	0	0	0
N#C/C(=N\Nc1ccc(S(=O)(=O)N2CCOCC2)cc1)C(N)=S	0	0	0	0	0	-
CC(C(=O)OCC(=O)N1CCN(c2ccccc2)CC1)N1C(=O)c2ccccc2C1=O (configuration not stated)	0	-	-	-	-	-
O=C(CCC1CCCN(C(=O)c2ccc3[nH]ccc3c2)C1)N1CCN(c2ccccn2)CC1 (configuration not stated)	0	0	0	0	64	0
Cc1ccc(C)c(NC(=O)NNS(=O)(=O)c2ccc(C)c(C)c2)c1	0	0	0	-	0	-
CCCCNC(=O)CCCn1c(=S)[nH]c2cc3c(cc2c1=O)OCO3	0	0	0	17	0	0
CC(=O)N1CCN(c2nc(-c3ccco3)c3c(c2C#N)CC(C)(C)SC3)CC1	0	0	0	0	86	0
CSC1=N/C(=C\c2cccc(F)c2)C(=O)S1	0	0	0	0	67	0
CC1CCN(Cc2c(C(=O)N/N=C/c3cc(Br)ccc3O)nnn2-c2nonc2N)CC1	0	0	76	-	0	-
CCn1cc(C(=O)N[C@@H](CCSC)C(=O)NCCN2CCOCC2)c(=O)c2cc3c(cc21)OCO3	0	0	0	-	0	-
SMILES	HDAC3 inh	PfM18AAP inh	SUMO HTRF inh	p97 inhibitor	PHOSPHO1 inh	G6PDH CS
Cc1ccc(NC(=O)CSc2ccc(Br)cc2)cc1S(=O)(=O)N1CCOCC1	0	-	-	-	-	-
CC(=O)N1c2ccc(S(=O)(=O)N3CCCC3)cc2CC1C(=O)NCc1ccc(N(C)C)cc1 (configuration not stated)	0	0	0	-	0	-
CC(C)C[C@@H](CO)N1CCN(Cc2ccc([N+](=O)[O-])cc2)CCC1=O	0	0	0	-	0	-
CCN(CC)c1ccc(NC(=O)c2cccc(C)c2)cc1S(=O)(=O)Nc1ccccc1OC	0	0	0	0	0	0
O=C1CSC(=S)N1/N=C/c1cc(Br)ccc1O	0	35	0	-	0	-
C=CCN(CC=C)C(=O)c1cccc(OC2CCN(S(=O)(=O)N(C)C)CC2)c1	0	0	0	-	0	-
COc1ccc(C)cc1NC(=O)c1ccoc1C	0	0	0	0	0	0
Fc1ccc(-c2ccnc3nc(-n4cccc4)nn23)cc1	0	0	0	0	0	0
O=S(=O)(NCC(c1cccs1)N1CCc2ccccc2C1)c1ccccc1 (configuration not stated)	0	-	-	-	-	-
